Laboratory results from PubChem BioAssay (NCATS).
Results filed as inconclusive are left out. The source made the active and inactive calls. The call rests on the fitted dose curve; in most records, active means well fitted curve in the direction sought with a large enough effect; inconclusive means small, poorly fitted or top-dose-only effect, or another doubt; inactive means no such curve, though single readings can be large; an effect the other way counts as inactive or inconclusive.

Key:
[1] = Cell Viability - LYMP2-015 (AID 971); further: nearly all actives have a fitted effect of over 55% in size
In short: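 Cytotoxicity readout: decrease in intracellular ATP (CellTiter-Glo luminescence) in 2500 LYMP2-015 lymphoblastoid cells/well after 24 h compound exposure at 37 C. Concentration-response data fitted with the standard Hill equation to give AC50.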

[2] = Cell Viability - LYMP2-017 (AID 972); further: series mostly up to about 92 µM; nearly all actives have a fitted effect of over 55% in size
In short: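 CellTiter-Glo luminescence (cellular ATP, 30 min RT) measured cytotoxicity after 24 hr compound treatment at 37 C. Cells were a human lymphoblastoid line, LYMP2-017, plated at 2500/well and incubated 5 hr first; concentration-response fitted with Hill equation for AC50.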

[3] = Cell Viability - LYMP2-019 (AID 973); further: nearly all actives have a fitted effect of over 55% in size
In short: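 AC50 values come from Hill-equation fits of luminescent intracellular ATP (CellTiter-Glo, 30 min, room temperature) following 24 h compound exposure at 37 C. Cells: LYMP2-019 lymphoblastoid line, 2500 per well, in complete culture medium.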

[4] = Cell Viability - LYMP2-021 (AID 974); further: nearly all actives have a fitted effect of over 55% in size
In short: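 AC50 values come from Hill-equation fits to CellTiter-Glo luminescence (ATP content), read after 24 hour compound exposure at 37 C of 2500 LYMP2-021 lymphoblastoid cells/well; tetraoctylammonium bromide as positive control.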

[5] = Cell Viability - LYMP2-023 (AID 975)
In short: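 Intracellular ATP, read by CellTiter-Glo luminescence, reports viability after 24 hr compound exposure at 37 C. 2500 lymphoblastoid cells/well (LYMP2-023) seeded 5 hr beforehand; Hill fits give AC50; positive control tetraoctylammonium bromide.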

[6] = Cell Viability - LYMP2-025 (AID 976); further: series mostly up to about 92 µM
In short: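 Cytotoxicity read as loss of intracellular ATP (luciferase luminescence) after 24 h compound treatment at 37 C. Uses LYMP2-025 lymphoblastoid cells in 1536-well format; Hill-equation modelling gives AC50; tetraoctylammonium bromide as positive control.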

[7] = Cell Viability - LYMP2-002 (AID 977); further: series mostly up to about 92 µM
In short: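 Human lymphoblastoid cells, 2500/well, complete medium; 5 h 37 C settle; compound 24 h 37 C; CellTiter-Glo, 30 min RT; luminescence. Decrease in ATP = cytotoxicity; AC50 via Hill equation.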

[8] = Cell Viability - LYMP2-006 (AID 978); further: series mostly up to about 92 µM; nearly all actives have a fitted effect of over 60% in size
In short: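 Human lymphoblastoid cells (LYMP2-006), 2500/well in complete medium, were treated with compound for 24 hr at 37 C. Cellular ATP was read by CellTiter-Glo luminescence after 30 min, and AC50 values came from Hill-equation fits of concentration-response data.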

[9] = Cell Viability - LYMP2-007 (AID 979);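 further: cells exposed to compound for 24 h before reading; nearly all actives have a fitted effect of over 60% in size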
In short: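 AC50 values come from Hill-equation fits of luminescent intracellular ATP (CellTiter-Glo, 30 min, room temperature) following 24 h compound exposure at 37 C. Cells: LYMP2-007 lymphoblastoid line, 2500 per well, in complete culture medium.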

[10] = Cell Viability - LYMP2-008 (AID 980); further: nearly all actives have a fitted effect of over 60% in size
In short: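 Cytotoxicity determined from ATP-dependent luciferase luminescence (CellTiter-Glo) following 24 h compound exposure of human lymphoblastoid LYMP2-008 cells at 37 C. Concentration-response data fitted to the Hill equation to give AC50.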

[11] = Cell Viability - LYMP2-010 (AID 981); further: nearly all actives have a fitted effect of over 55% in size; further: potency means the concentration at half of the fitted maximal effect
In short: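 CellTiter-Glo ATP luminescence measured cytotoxicity after 24 h compound exposure at 37 C. LYMP2-010 cells were seeded at 2500/well, with tetraoctylammonium bromide as control; concentration-response curves gave AC50 values by the Hill equation.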

[12] = Cell Viability - LYMP2-012 (AID 982)
[13] = Cell Viability - LYMP2-014 (AID 983); further: series mostly up to about 92 µM; nearly all actives have a fitted effect of over 50% in size
In short: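 Intracellular ATP loss, read by luciferase luminescence, measures acute cytotoxicity after 24 h compound exposure of lymphoblastoid LYMP2-014 cells (2500/well, 37 C). Concentration-response data fitted to the Hill equation for AC50.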

[14] = Cell Viability - LYMP2-016 (AID 984); further: nearly all actives have a fitted effect of over 55% in size
In short: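 Human lymphoblastoid LYMP2-016 cells, 2500 per well, treated with compounds for 24 h at 37 C. Viability read as intracellular ATP by CellTiter-Glo luminescence after 30 min at room temperature; AC50 from Hill fits of concentration-response.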

[15] = Cell Viability - LYMP2-018 (AID 985); further: nearly all actives have a fitted effect of over 50% in size
In short: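 Viability read as CellTiter-Glo luminescence (cellular ATP) after 24 hr compound exposure at 37 C of 2500 LYMP2-018 lymphoblastoid cells/well, pre-plated 5 hr. Hill-equation modelling gave AC50.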

[16] = Cell Viability - LYMP2-020 (AID 986)
In short: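 Cytotoxicity in qHTS format: luminescent ATP readout from CellTiter-Glo after 24 h compound exposure at 37 C in complete medium. LYMP2-020 lymphoblastoid cells were seeded at 2500/well; concentration-response data fitted to the Hill equation for AC50.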

[17] = Cell Viability - LYMP2-022 (AID 987); further: nearly all actives have a fitted effect of over 55% in size
In short: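 Cytotoxicity read as decreased cellular ATP (CellTiter-Glo luminescence, 30 min room temperature) after 24 hours compound exposure of 2500 lymphoblastoid LYMP2-022 cells/well at 37 C. Concentration-response data fitted with standard Hill equation for AC50.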

[18] = Cell Viability - LYMP2-024 (AID 988); further: nearly all actives have a fitted effect of over 60% in size
In short: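 Cytotoxicity was taken as a decrease in ATP (CellTiter-Glo luminescence) after 24 hr compound exposure at 37 C of LYMP2-024 lymphoblastoid cells, 2500 cells/well. Concentration-response data were fitted to the Hill equation to give AC50.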

[19] = Cell Viability - LYMP2-026 (AID 989); further: nearly all actives have a fitted effect of over 50% in size
In short: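 Cytotoxicity read as ATP-dependent luminescence (CellTiter-Glo, 30 min room temperature) after 24 h compound treatment at 37 C. LYMP2-026 lymphoblastoid line seeded at 2500 cells/well; AC50 derived by standard Hill equation.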

[20] = biological target: Alpha-galactosidase A (Homo sapiens) (UniProt P06280); assay: Counterscreen for Glucocerebrosidase Inhibitors: qHTS Assay for Human alpha-Galactosidase at pH 4.5 (AID 992)
Sequence of Alpha-galactosidase A (Homo sapiens) (P06280 whole entry, looked up): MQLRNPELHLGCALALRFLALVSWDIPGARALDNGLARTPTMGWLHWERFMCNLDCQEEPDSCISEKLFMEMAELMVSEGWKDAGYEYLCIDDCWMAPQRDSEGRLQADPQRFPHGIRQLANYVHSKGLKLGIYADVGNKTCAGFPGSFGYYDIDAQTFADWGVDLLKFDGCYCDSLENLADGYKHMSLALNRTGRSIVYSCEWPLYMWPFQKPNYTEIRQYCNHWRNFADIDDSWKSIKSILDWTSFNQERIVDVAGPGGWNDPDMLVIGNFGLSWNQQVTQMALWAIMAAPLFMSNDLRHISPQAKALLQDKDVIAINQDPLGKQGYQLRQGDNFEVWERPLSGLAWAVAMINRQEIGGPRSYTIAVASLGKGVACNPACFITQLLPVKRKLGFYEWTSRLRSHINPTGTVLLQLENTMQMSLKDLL
In short: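 Each compound is preincubated briefly with 2 nM enzyme before substrate addition (80 uM); plates then sit 20 min at ambient temperature, are quenched with 1M NaOH/1M glycine, and read fluorometrically.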

Measured: Potency

Cc1ccc(N)cc1O
not listed: [20]
inactive: all other assays above

CC(=O)O[C@H]1C(=O)[C@@]2(C)[C@H]([C@H](OC(=O)c3ccccc3)[C@]3(O)C[C@H](OC(=O)[C@H](O)[C@@H](NC(=O)c4ccccc4)c4ccccc4)C(C)=C1C3(C)C)[C@]1(OC(C)=O)CO[C@@H]1C[C@@H]2O
inactive: [20]

Nc1ccccc1N
active: [11] 15.8 µM
not listed: [7] | [8] | [10] | [16] | [17] | [18] | [20]
inactive: all other assays above

CC(=O)O[C@@H]1CC(C)=C2[C@H]1[C@H](C)CC[C@H]2/C=C(\C)C(=O)O
not listed: [20]
inactive: all other assays above
